Bioassay records: PubChem BioAssay, The Scripps Research Institute Molecular Screening Center
Only some compounds are listed: those with a hit (about 1.7% of all), similar ones and a draw of the others.
EBNA-1 inh – blocks EBNA-1 binding to DNA | actives 0.34% (n = 300,000) | inhibition, % at 14.8 µM | EBNA-1 DNA binding, fluorescence polarization | AID 1950; in the data active = inhibition above about 28%
PAD4 inh – blocks human protein arginine deiminase 4; AID 485272; inhibition, % at 6.36 µM; actives 0.41% (n = 330,000); Q9UM07; recombinant PAD4, RCA probe fluorescence polarization;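 active = percent inhibition above a cutoff equal to the mean of all tested compounds plus 3 SD, cut at about 15% in these data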;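 note: 0% = PAD4 with RCA probe and DMSO and 100% = probe without PAD4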
Target sequence (Q9UM07 whole entry, looked up): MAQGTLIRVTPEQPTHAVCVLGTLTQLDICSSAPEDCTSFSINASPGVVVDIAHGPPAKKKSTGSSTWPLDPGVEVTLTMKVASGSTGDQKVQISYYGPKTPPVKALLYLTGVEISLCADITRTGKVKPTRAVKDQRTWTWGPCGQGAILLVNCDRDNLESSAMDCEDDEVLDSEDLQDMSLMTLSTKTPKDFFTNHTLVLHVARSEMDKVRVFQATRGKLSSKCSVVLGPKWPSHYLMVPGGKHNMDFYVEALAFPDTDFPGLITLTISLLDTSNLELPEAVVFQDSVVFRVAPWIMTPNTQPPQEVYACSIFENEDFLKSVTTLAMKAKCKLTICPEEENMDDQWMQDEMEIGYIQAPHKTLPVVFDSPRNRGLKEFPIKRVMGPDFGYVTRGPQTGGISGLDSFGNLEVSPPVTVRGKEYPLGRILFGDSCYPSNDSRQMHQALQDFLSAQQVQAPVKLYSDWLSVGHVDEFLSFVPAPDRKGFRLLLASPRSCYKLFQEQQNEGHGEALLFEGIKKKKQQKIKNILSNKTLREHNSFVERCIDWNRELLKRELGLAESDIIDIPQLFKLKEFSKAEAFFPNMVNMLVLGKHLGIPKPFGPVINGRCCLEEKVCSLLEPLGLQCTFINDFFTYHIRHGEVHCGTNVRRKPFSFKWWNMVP
LYPLA2 inh – blocks human lysophospholipase 2, a PME1 counter-screen | recombinant LYPLA2, FP-Rh probe fluorescence polarization | inhibition, % at 5.9 µM | O95372 | actives 0.38% (n = 320,000) | AID 2177;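 active = inhibition above the screen-wide mean plus 3 SD, limit set per campaign, cut at about 26% in these data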;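 note: 0% = LYPLA2 with DMSO and 100% = wells lacking LYPLA2 enzyme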
GSTO1 inh – GSTO1 inhibition, counter-screen for RBBP9 inhibitors. recombinant GSTO1, activity-based probe fluorescence polarization. inhibition, % at 5.96 µM. actives 1.1% (n = 300,000). AID 1974;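 active = inhibition above the campaign mean inhibition plus 3 SD, cut at about 35% in these data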;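 note: 0% = GSTO1-1 with DMSO and 100% = wells lacking GSTO1-1 enzyme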
ZTA DNA inh – counter-screen for EBNA-1 inhibitors: inhibitors of Epstein-Barr virus ZTA; AID 2234; actives 0.15% (n = 320,000); P03206; inhibition, % at 11 µM; ZTA-DNA binding, fluorescence polarization; in the data active = inhibition above about 33%
LYPLA1 counter – LYPLA1 (human) inhibition in PME1 counter-screen; O75608; recombinant LYPLA1, FP-Rh probe fluorescence polarization; inhibition, % at 5.9 µM; actives 0.16% (n = 320,000);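 active = inhibition above the mean of all tested compounds plus 3 SD, set per campaign, cut at about 14% in these data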;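 note: inhibitors block serine hydrolase probe labeling of LYPLA1 so polarization falls; 0% = enzyme with DMSO and 100% = wells lacking LYPLA1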
GSTO1 inh conf – GSTO1 (human) inhibition, confirmation | shares compounds with GSTO1 inh | recombinant GSTO1, probe fluorescence polarization | inhibition, % at 5.96 µM | actives 54% (n = 2,400) | AID 2176;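 active = inhibition above the primary screen's cutoff, its mean inhibition plus 3 SD, cut at about 35% in these data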;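 note: loss of polarization as inhibitors block binding of rhodamine sulfonate ester activity probe; 0% = GSTO1 with DMSO and 100% = wells lacking GSTO1 enzyme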
* = called active by the depositor; . = no result shown.

SMILES | EBNA-1 inh | PAD4 inh | LYPLA2 inh | GSTO1 inh | ZTA DNA inh | LYPLA1 counter | GSTO1 inh conf
Cc1ccc(Cl)c(NC(=O)COC(=O)c2ccccc2C(=O)c2ccc(Cl)c([N+](=O)[O-])c2)c1Cl | 6.5 | 0.5 | -1.3 | 49.2* | -9.5 | -0.1 | 52.2*
CCN(C(=O)Cn1cc(C(=O)C(=O)N2CCOCC2)c2ccccc21)c1ccccc1 | 6.2 | 4.2 | 5.9 | 67.1* | 5.4 | -0.1 | 2.0
C[C@@H]1CCCCCCCCC(=O)OCCN(C(=O)OC(C)(C)C)[C@H](C)CCCCCCCCC(=O)OCCN(C(=O)OC(C)(C)C)[C@H](C)CCCCCCCCC(=O)OCCN1C(=O)OC(C)(C)C | . | 0.4 | . | . | . | . | .
CCN1CCN(C2=C(NS(=O)(=O)c3ccccc3)C(=O)c3ccccc3C2=O)CC1 | -9.8 | -12.4 | -3.7 | 49.3* | -1.9 | -0.6 | 38.4*
CCN(CC)c1ccc2c(C)c(Cl)c(=O)oc2c1 | -14.3 | -1.6 | 0.2 | 5.0 | -9.9 | 2.7 | .
N/C(=N/OC(=O)c1ccccc1Cl)c1ncc([N+](=O)[O-])s1 | -12.4 | 2.0 | -8.8 | 47.0* | 4.7 | -10.1 | 12.1
Cc1ccccc1-n1ncc2c1CC(C)(C)CC2NC(=O)c1snnc1C (stereo not drawn) | 3.9 | 1.4 | 16.8 | 0.4 | 0.6 | 4.2 | .
CCOC(=O)c1cc(-c2ccccc2C)nn1CC1CC(c2cccnc2)=NO1 (stereo not drawn) | . | 1.1 | . | . | . | . | .
CSc1nncc(/C(C)=N\Nc2ccccc2)n1 | -1.0 | -6.8 | 0.1 | 38.2* | 14.1 | -1.2 | 5.7
Cc1ccc(C2(C)NC(=O)N(CC(=O)NNC(=O)c3ccccc3)C2=O)cc1 (stereo not drawn) | . | 4.5 | 2.1 | . | -18.6 | -0.4 | .
CN(CCC#N)C(=O)COC(=O)C1c2ccccc2Oc2ccccc21 | 6.2 | -1.5 | -6.2 | 3.0 | -8.4 | 1.9 | .
CCCCCC(=O)NNC1=NCC(Cc2cccc(Cl)c2)S1 (stereo not drawn) | -5.1 | 2.5 | -4.8 | -7.5 | -3.5 | -3.4 | .
CCN1CCN(C2=C(NS(=O)(=O)c3ccc(Br)cc3)C(=O)c3ccccc3C2=O)CC1 | -7.0 | 8.7 | 10.2 | 58.5* | 7.2 | 2.1 | 30.2
O=[N+]([O-])c1ccc2[nH]c(O)c(N=NC(=S)Nc3cccnc3)c2c1 | -13.5 | -3.8 | -6.8 | 41.7* | 0.7 | 1.1 | 65.4*
O=C(CCl)Nc1ccccc1Sc1ccc(Cl)cc1 | -1.2 | 7.1 | 7.7 | 90.3* | -7.5 | -0.4 | 93.5*
COc1ccc(S(=O)(=O)N2CCOC23CCN(S(=O)(=O)c2ccc(Cl)cc2)CC3)cc1 | 3.2 | 1.8 | -2.6 | 2.4 | 11.6 | 3.7 | .
O=C(NC1=C(Nc2ccc(Cl)cc2)C(=O)c2ccccc2C1=O)c1ccccc1 | 0.3 | -18.1 | -19.6 | 32.0 | -1.3 | -6.7 | .
Cc1cc(C(=O)N/N=C/c2ccc([N+](=O)[O-])o2)c(C)o1 | -25.3 | -6.4 | -2.5 | 38.1* | 7.8 | -7.0 | 6.8
O=C(COC(=O)c1ccccc1Cl)Nc1ccc2[nH]c(=O)[nH]c2c1 | -1.1 | -0.1 | 5.2 | -6.6 | 19.3 | -0.2 | .
COC(=O)CCC(=O)OC1(C)C(=O)C=C2C=C3CCCN3C=C2C1=O (stereo not drawn) | 7.6 | -9.3 | 6.7 | 38.3* | -2.0 | 1.3 | 10.4
C[n+]1cccc2c(Br)ccc([O-])c21 | 4.0 | 6.2 | 3.6 | 41.1* | 6.3 | 0.9 | 13.7
CCOCCCNC1=C(Cl)C(=O)c2ccccc2C1=O | 6.6 | -13.1 | 3.4 | 64.7* | 2.8 | 1.3 | 24.8
C=CCN1C(=O)NC(c2ccccc2)(C(F)(F)F)S/C1=C(\C#N)c1nnc(N2CCOCC2)n1-c1ccccc1 (stereo not drawn) | -10.3 | 1.2 | 2.2 | 42.9* | 11.3 | -2.2 | 57.5*
Cc1nn(Cc2ccccc2)c(C)c1NC(=O)c1cc(-c2ccco2)on1 | 2.1 | -1.5 | 6.8 | -1.1 | -0.8 | 0.3 | .
CCOC(=O)C1CCN(C2=C(NS(=O)(=O)c3ccc(Br)cc3)C(=O)c3ccccc3C2=O)CC1 | -1.0 | -5.1 | 8.3 | 44.6* | -15.8 | 0.3 | 13.6
SMILES | EBNA-1 inh | PAD4 inh | LYPLA2 inh | GSTO1 inh | ZTA DNA inh | LYPLA1 counter | GSTO1 inh conf
O=C(NC1CCCCC1)Oc1cc2oc(=O)sc2cc1Br | -0.3 | -3.3 | 4.5 | 51.3* | 2.6 | 4.1 | 13.6
Cc1cc([N+](=O)[O-])cc2c1NCC1CC=CC21 (stereo not drawn) | -0.8 | 2.0 | -5.4 | 1.2 | -7.7 | 2.4 | .
COC(=O)[C@@]12CCCCN1[C@H](c1ccc(-c3ccc(F)cc3)cc1)[C@@H]1C(=O)N(C)C(=O)[C@@H]12 | 7.8 | 2.4 | -0.3 | 2.0 | 13.3 | 0.6 | .
COC(=O)c1c(C)oc2ccc(N(C(C)=O)S(=O)(=O)c3ccccc3)cc12 | -5.3 | 1.2 | 3.4 | 1.9 | -21.9 | 5.2 | .
CC(C)c1cc(C(=O)O)c2cnn(C(C)C)c2n1 | -0.9 | 2.9 | 7.6 | 4.3 | -24.8 | 0.7 | .
COc1cccc(NC(=O)NC2(C(F)(F)F)Oc3ccccc3O2)c1 | -2.1 | 3.0 | -1.1 | 41.2* | -10.0 | -0.8 | 3.4
COC(=O)c1cc(NCc2c(F)cccc2Cl)ccc1N1CCOCC1 | 5.9 | -1.4 | 6.5 | 3.5 | -9.0 | 1.1 | .
COCCN(Cc1ccccc1)C(=O)C1CCN(S(=O)(=O)c2ccc3c(c2)OCCO3)CC1 | . | 0.8 | 4.5 | . | 17.7 | 0.6 | .
O=C(CCCn1c(=S)[nH]c2cc3c(cc2c1=O)OCO3)N1CCN(c2ccc(Cl)cc2)CC1 | 18.4 | -4.3 | 10.7 | -1.6 | -14.1 | 1.7 | .
O=c1c2ccccc2nc(COc2ccccc2)n1/N=C/c1ccc(O)c(O)c1 | 6.7 | 2.5 | -6.4 | 52.9* | -23.9 | -10.4 | 7.6
O=C(O)Cc1ccc(O)c(O)c1 | -2.9 | -4.4 | -0.5 | 7.1 | -6.5 | -0.1 | .
COc1ccc(NC(=O)CN(C)C(=O)c2ccc(OCc3ccccc3)c(OC)c2)cc1 | 0.3 | 2.0 | 1.4 | 3.8 | 6.6 | 2.1 | .
O=C1C(NS(=O)(=O)c2ccc(Cl)cc2)=C(N2CCCCC2)C(=O)c2ccccc21 | -2.4 | -10.8 | 5.5 | 47.7* | 1.1 | 1.4 | 26.7
CC(=O)Oc1ccc(C(=O)O)c(OC(C)=O)c1 | 9.4 | -2.0 | 4.4 | 3.0 | 4.7 | 2.0 | .
Cc1oc2c(c1C(=O)NCc1cccnc1)C(=O)c1ccccc1C2=O | 4.8 | 9.8 | 3.3 | 59.7* | 14.3 | -1.1 | 48.4*
CC(=O)Nc1ccc(NC(=O)Oc2ccccc2)cc1 | 3.5 | 3.9 | 5.2 | 6.5 | 2.0 | 0.5 | .
O=c1cc2oc3cc(O)c(O)cc3c(-c3ccccc3[N+](=O)[O-])c-2cc1O | 3.2 | -3.2 | -1.8 | 49.6* | -2.1 | -3.8 | 40.8*
O=S1(=O)c2cccc3cccc(c23)N1CCBr | 2.6 | 0.4 | 6.9 | 45.4* | -8.9 | 0.5 | 50.9*
CCCN(C(=O)c1cc(S(=O)(=O)N2CCCCCC2)ccc1OC)C1CCS(=O)(=O)C1 (stereo not drawn) | 5.7 | -6.0 | 3.3 | 1.4 | 6.4 | 2.3 | .
CC(=O)c1cccc(NC(=O)COC(=O)Cn2cnc3ccccc32)c1 | . | 2.2 | . | . | . | . | .
O=C(Nc1ccc(Cl)cc1)C1CCN(C(=O)c2cccs2)CC1 | 13.8 | 2.2 | 3.4 | 8.9 | 10.0 | 2.1 | .
